Results on 19 compounds are retold here after PubChem BioAssay.

The structures appear in SMILES notation. Active and inactive are the calls of the source. Unless noted, how the calls were made is not given here.

A short description of experiment [1]: circadian clock period modulators, cell-based, LOPAC library, luminescence reporter (AID 2774).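 Further: values are relative to mean of DMSO wells on each plate.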 The settings on record: circadian reporter cells, at 7 µM, actives lie on both sides.
The nature of experiment [2]: hESC survival regulators, cell-based (AID 493140).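 Further: cells exposed to compounds for four days before counting.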 The conditions noted are these: human embryonic stem cell survival screen; stronger effect = higher value.
The subject of experiment [3] is Hepatitis C virus NS3 helicase. Briefly: HCV NS3 helicase inhibitors, primary screen, biochemical, fluorescence polarization, LOPAC1280 library (AID 687035; in the data active means inhibition above about 37%). The conditions noted are these: Purified HCV NS3 helicase, Cy5-dT15 ssDNA binding fluorescence polarization; stronger effect = higher value; concentration not given here.
The nature of experiment [4]: Cy5 fluorescence quenching or enhancement artefacts, artefact control for HCV NS3 helicase inhibitor project, biochemical, LOPAC1280 (AID 687037). The settings on record: Cy5-DNA-NS3h complex fluorescence interference counterscreen.
Experiment [5] in a line: sensitizers of A549 cells to miR-34 induction, primary screen, imaging, A549 dox-inducible miR-34, nuclei and caspase counts (AID 1347080;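 active means compounds whose cell count with miR-34 switched on is under 0.7 times the count with it off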). The settings on record: A549 miR-34 inducible, Hoechst nuclei count, 48 h.
Experiment [6] can be described thus: phospholipid biosynthesis inhibitors in animal cells, primary screen, cell-based, LOPAC library, screen 4 (AID 1347384). The settings on record: phospholipid biosynthesis inhibition screen, at 10 µM.
Experiment [7] is described as follows: viability rescue of complex I mutant cybrids, primary screen, cell-based, galactose medium, ATP luminescence (AID 1645843;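 active means z-score of at least 1.8 in each of two replicates, scored against plate mean and spread of sample wells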;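 further: positive z means more ATP and so rescue of galactose-driven cybrid death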). The conditions noted are these: complex I mutant cybrid cells, 72 h, stronger effect = higher value.
Experiment [8] is described as follows: liver-stage malaria parasite growth inhibition, primary screen, cell-based, HepG2, luciferase luminescence, HepG2 viability (AID 624349; in the data active means parasite load remaining mostly below about 12%, no sharp cut-off; inactive means mostly above about 10%;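 further: 100% = mean of DMSO negative control wells on the same plate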). The settings on record: P. berghei liver stage in HepG2, luciferase luminescence, concentration not given here; parasite load remaining: stronger effect = lower value; viability: measured here: HepG2 viability without parasites.
Where [9] appears, read: stronger effect = lower value, cell number ratio, induced over uninduced.
Where [10] appears, read: measured here: relative caspase fold change +Dox/-Dox.
Setting [11] is: measured here: total cells with miR-34 induction, stronger effect = lower value.
Where [12] appears, read: measured here: total cells without miR-34 induction.

For `Brc1ccc([C@H]2CN3CCSC3=N2)cc1`, the period change in experiment [1] was -0.16 h (inactive). The survival in experiment [2] is 79.5 (inactive). The inhibition in experiment [3] is 0% (inactive). Besides, the fluorescence ratio (interference) in experiment [4] is 0.9 (inactive). Moreover, the fold change in experiment [5] (setting [9]) was 1.04 (inactive); in experiment [5] (setting [10]) it was 1.3. Moreover, the figures for the cell count in experiment [5] (setting [11]) and in experiment [5] (setting [12]) were 9880 and 9490, respectively. For the same compound, the outcome in experiment [6] was inactive. Besides, in experiment [7], the z-score was 0.145 (inactive).
For `C=CC[C@H](N)C(=O)O`, the period change in experiment [1] was -0.185 h (inactive). The inhibition in experiment [3] is -3% (inactive). Also, in experiment [4], the fluorescence ratio (interference) was 1 (inactive). Further, the fold change is 0.944 (inactive) in experiment [5] (setting [9]) and 0.719 in experiment [5] (setting [10]). Moreover, the cell count is 9830 in experiment [5] (setting [11]) and 10400 in experiment [5] (setting [12]). In experiment [6], the compound was called inactive. Besides, the z-score in experiment [7] is 0.62 (inactive).
Turning to `O=C(CCc1ccncc1)NNC(=O)N1Cc2ccccc2Oc2ccc(Cl)cc21`, the values for the fold change in experiment [5] (setting [9]) and in experiment [5] (setting [10]) were 1.04 (inactive) and 1.18, respectively. Moreover, the figures for the cell count in experiment [5] (setting [11]) and in experiment [5] (setting [12]) were 8820 and 8460, respectively. In addition, the outcome in experiment [6] was inactive. For the same compound, the z-score in experiment [7] is -0.355 (inactive).
Regarding `CC(=O)/C(C)=N/O`, the period change in experiment [1] is 0.15 h (inactive). In addition, the fold change was 0.97 (inactive) in experiment [5] (setting [9]) and 2.72 in experiment [5] (setting [10]). Moreover, the cell count is 9060 in experiment [5] (setting [11]) and 9340 in experiment [5] (setting [12]). Further, the compound was classed as inactive in experiment [6]. In experiment [7], the z-score was 0.485 (inactive).
For the compound `CCCCOC(=O)NS(=O)(=O)c1sc(CC(C)C)cc1-c1ccc(Cn2c(CC)nc3c(C)cc(C)nc32)cc1`, in experiment [1], the period change is -0.005 h (inactive). The inhibition in experiment [3] is -1% (inactive). Moreover, in experiment [4], the fluorescence ratio (interference) was 1 (inactive). Besides, the fold change in experiment [5] (setting [9]) is 0.772 (inactive); in experiment [5] (setting [10]) it was 0.69. In addition, the values for the cell count in experiment [5] (setting [11]) and in experiment [5] (setting [12]) were 4700 and 6080, respectively. The result in experiment [6] was inactive. In addition, the z-score in experiment [7] was -1.28 (inactive).
`CSc1nc(N)c2ncn([C@@H]3O[C@H](COP(=O)(O)OP(=O)(O)O)[C@H](O)C3O)c2n1` (stereo not given in full): the period change in experiment [1] is -0.26 h (inactive). The inhibition in experiment [3] is 33% (inactive). In addition, in experiment [4], the fluorescence ratio (interference) was 0.9 (inactive). Further, the fold change in experiment [5] (setting [9]) was 1.03 (inactive); in experiment [5] (setting [10]), 1.82. Moreover, the figures for the cell count in experiment [5] (setting [11]) and in experiment [5] (setting [12]) were 11000 and 10800, respectively. The compound was classed as inactive in experiment [6]. The z-score in experiment [7] was 0.32 (inactive).
As to `CC[C@H]1OC(=O)[C@H](C)C(O[C@H]2C[C@@](C)(OC)[C@@H](O)[C@H](C)O2)[C@H](C)[C@@H](OC2O[C@H](C)C[C@H](N(C)C)[C@H]2O)[C@](C)(O)C[C@@H](C)CN(C)[C@H](C)[C@@H](O)[C@]1(C)O` (stereo not given in full), the fold change was 1.06 (inactive) in experiment [5] (setting [9]) and 1.99 in experiment [5] (setting [10]). The values for the cell count in experiment [5] (setting [11]) and in experiment [5] (setting [12]) were 10100 and 9500, respectively. Further, in experiment [6], the compound was classed as inactive. Also, the z-score in experiment [7] was -0.895 (inactive).
For the compound `CCN(c1nc(N)c(C(=O)N=C(N)N)nc1Cl)C(C)C`, in experiment [1], the period change was -0.06 h (inactive). The inhibition in experiment [3] was -2% (inactive). Moreover, the fluorescence ratio (interference) in experiment [4] was 1 (inactive). For the same compound, the figures for the fold change in experiment [5] (setting [9]) and in experiment [5] (setting [10]) were 1.19 (inactive) and 1.19, respectively. Further, the cell count was found to be 5200 in experiment [5] (setting [11]) and 4360 in experiment [5] (setting [12]). Moreover, in experiment [6], the compound was classed as inactive. Also, the z-score in experiment [7] was -1.38 (inactive).
Regarding `CN1C2CCC1CC(OC(=O)C(O)c1ccccc1)C2` (stereo not given), the period change in experiment [1] was 0.16 h (inactive). In addition, the figures for the fold change in experiment [5] (setting [9]) and in experiment [5] (setting [10]) were 1.02 (inactive) and 1.06, respectively. The cell count came out at 10900 in experiment [5] (setting [11]) and 10700 in experiment [5] (setting [12]). Besides, in experiment [6], the compound was called inactive. For the same compound, the z-score in experiment [7] was 0.155 (inactive).
As for `CC(C)C[C@H](NC(=O)[C@H](O)[C@H](N)Cc1ccccc1)C(=O)O`, in experiment [1], the period change is -0.01 h (inactive). In addition, in experiment [3], the inhibition is -2% (inactive). The fluorescence ratio (interference) in experiment [4] is 1 (inactive). The fold change in experiment [5] (setting [9]) is 1.02 (inactive); in experiment [5] (setting [10]) it was 0.988. Further, the figures for the cell count in experiment [5] (setting [11]) and in experiment [5] (setting [12]) were 10100 and 9920, respectively. Besides, in experiment [6], the compound was classed as inactive. Moreover, in experiment [7], the z-score was 0.245 (inactive).
With `COCCOc1cc2ncnc(Cl)c2cc1OCCOC`, the fold change in experiment [5] (setting [9]) was 1.03 (inactive); in experiment [5] (setting [10]), 1.13. The cell count amounted to 9200 in experiment [5] (setting [11]) and 8960 in experiment [5] (setting [12]). For the same compound, the compound was classed as inactive in experiment [6]. For the same compound, the z-score in experiment [7] was -0.675 (inactive).
Turning to `Nc1ncnc2c1ncn2[C@@H]1O[C@H](CO)[C@H](O)C1O` (stereo not given in full), the period change in experiment [1] is 0.045 h (inactive). For the same compound, the survival in experiment [2] is 3.25 (inactive). Moreover, the inhibition in experiment [3] was -1% (inactive). Also, the fluorescence ratio (interference) in experiment [4] was 0.9 (inactive). In addition, the values for the fold change in experiment [5] (setting [9]) and in experiment [5] (setting [10]) were 1 (inactive) and 1.47, respectively. The cell count in experiment [5] (setting [11]) and in experiment [5] (setting [12]) was 11100 throughout. The compound was called inactive in experiment [6]. Further, in experiment [7], the z-score was 2.61 (active).
In the case of `CN1C2CC(OC(=O)[C@H](CO)c3ccccc3)CC1C1OC12` (stereo not given in full), the period change in experiment [1] is 0.01 h (inactive). Besides, the survival in experiment [2] was 4.58 (inactive). Moreover, in experiment [3], the inhibition was -4% (inactive). For the same compound, the fluorescence ratio (interference) in experiment [4] was 1 (inactive). The fold change was 0.96 (inactive) in experiment [5] (setting [9]) and 0.75 in experiment [5] (setting [10]). Moreover, the cell count in experiment [5] (setting [11]) was 10100; in experiment [5] (setting [12]), 10500. The outcome in experiment [6] was inactive. Besides, the z-score in experiment [7] was 0.535 (inactive).
`NC/C=C\C(=O)O`: the period change in experiment [1] was 0.03 h (inactive). Also, in experiment [3], the inhibition is -3% (inactive). Also, in experiment [4], the fluorescence ratio (interference) is 1 (inactive). Further, the values for the fold change in experiment [5] (setting [9]) and in experiment [5] (setting [10]) were 1.03 (inactive) and 1.8, respectively. Also, the cell count in experiment [5] (setting [11]) stood at 9360; in experiment [5] (setting [12]) it was 9050. For the same compound, the compound was classed as inactive in experiment [6]. In experiment [7], the z-score is -1.38 (inactive).
For the compound `CC1(C)CCC=[N+]1[O-]`, the period change in experiment [1] was -0.065 h (inactive). Further, the inhibition in experiment [3] is -2% (inactive). Also, the fluorescence ratio (interference) in experiment [4] is 1 (inactive). The fold change in experiment [5] (setting [9]) is 0.955 (inactive); in experiment [5] (setting [10]), 0.876. The cell count in experiment [5] (setting [11]) came to 9650; in experiment [5] (setting [12]), 10100. Further, in experiment [6], the result was inactive. Moreover, the z-score in experiment [7] was 0.285 (inactive).
Regarding `O=C(O)Cc1ccc(O)c(O)c1`, the period change in experiment [1] is -0.08 h (inactive). The inhibition in experiment [3] is -1% (inactive). Further, the fluorescence ratio (interference) in experiment [4] is 1 (inactive). Further, the fold change in experiment [5] (setting [9]) is 0.965 (inactive); in experiment [5] (setting [10]), 1.22. For the same compound, the cell count in experiment [5] (setting [11]) worked out at 9890; in experiment [5] (setting [12]), 10200. In addition, the result in experiment [6] was inactive. Besides, the z-score in experiment [7] is -0.87 (inactive).
In the case of `CN(CCCOc1ccc(Cc2ccccc2)cc1)CCC(=O)O`, the fold change in experiment [5] (setting [9]) was 0.994 (inactive); in experiment [5] (setting [10]) it was 1.84. For the same compound, the cell count in experiment [5] (setting [11]) was determined as 9930; in experiment [5] (setting [12]) it was 9990. The result in experiment [6] was inactive. In addition, the z-score in experiment [7] is 0.275 (inactive).
Regarding `N[C@@H](Cc1cnc[nH]1)C(=O)O`, the period change in experiment [1] is 0.03 h (inactive). Moreover, the inhibition in experiment [3] is 0% (inactive). In addition, the fluorescence ratio (interference) in experiment [4] is 1.1 (inactive). The fold change was 0.99 (inactive) in experiment [5] (setting [9]) and 1.08 in experiment [5] (setting [10]). Besides, the figures for the cell count in experiment [5] (setting [11]) and in experiment [5] (setting [12]) were 9970 and 10100, respectively. In experiment [6], the outcome was inactive. In experiment [7], the z-score was 0.865 (inactive).
Consider `N#CC(C#N)=C(N)/C(C#N)=C/c1ccc(O)cc1`, for which, in experiment [1], the period change was -0.025 h (inactive). Moreover, the parasite load remaining in experiment [8] was 31.2% (inactive). The compound further registered a viability in experiment [8] of 70.9%. Also, in experiment [3], the inhibition is -2% (inactive). For the same compound, in experiment [4], the fluorescence ratio (interference) is 1 (inactive). Also, the fold change is 0.894 (inactive) in experiment [5] (setting [9]) and 1.36 in experiment [5] (setting [10]). Also, the cell count in experiment [5] (setting [11]) worked out at 8590; in experiment [5] (setting [12]), 9610. In addition, in experiment [6], the compound was called inactive. Also, the z-score in experiment [7] was 0.29 (inactive).

For orientation: inhibition means the change of the read-out against control, counted positive when it falls. As a reminder, the viability is a read-out of living cells in per cent, often relative to untreated cells.
